Results on 63 molecules are retold here after PubChem BioAssay AID686979 (National Center for Advancing Translational Sciences (NCATS), 2013).

Screen size: about 420,000 compounds; about 50,000 (12%) were called active. Entries that show only a call come without a potency. Another 26% or so got no clear call; they are omitted. Calls come from the whole dose curve; as a rule, active = well fitted inhibition curve with a large enough effect; inconclusive = small, poorly fitted or top-dose-only effect; inactive = flat fitted curve, though single readings scatter. The full list was thinned out, with actives kept by preference.
Potency is the fitted concentration of half-maximal effect.

The nature of the test: qHTS for Inhibitors of human tyrosyl-DNA phosphodiesterase 1 (TDP1): qHTS in cells in presence of CPT. Note: nearly all actives have a fitted effect of over 55% in size. The following applies: chicken DT40 Tdp1-/-;hTDP1 cells + 20 nM CPT, ATP luminescence, 48 h; series mostly up to 46.2 µM. In short, it runs like this: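 Chicken DT40 Tdp1-/- cells stably complemented with human TDP1 were seeded at 400 cells/well in medium containing 20 nM camptothecin, exposed to pin-transferred compounds, and grown at 37 °C for at least 48 hr. Viability was read as ATP luminescence.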
Background: In qHTS, concentration-response curves come from the screen itself.
`Cc1ccc(-n2nc(CO)c(C(=O)NCCc3ccccc3)n2)cc1`: the Potency result is “inactive”.

With `CC1(C2CC2)NC(=O)N(CC(=O)N2CCN(c3ccccc3F)CC2)C1=O` (stereo not drawn), the Potency entry is “inactive”.

As for `CCCN(CCC)c1c([N+](=O)[O-])c(=O)oc2ccccc12`, the Potency result was “inactive”.

Turning to `CCC(=O)OCCNc1nc(-c2ccccc2)nc2ccccc12`, the Potency result is “inactive”.

Take `Cc1ccc(C)c(N2C(=O)N(Cc3c(F)cccc3Cl)c3ccccc3S2(=O)=O)c1`: the Potency was 18.4 µM (active).

With `Cc1noc(C)c1C(=O)NCC1COc2ccccc2O1` (stereo not drawn), the Potency entry is “inactive”.

Consider `CC(C)NC(=O)NNc1c(Cl)cncc1Cl`, for which the Potency entry was “inactive”.

Take `O=C1/C(=C/c2cccs2)CCc2ccccc21`: the Potency entry is “inactive”.

On to `Cc1ccc(NC(=O)c2ccc(Cl)nc2)cc1S(=O)(=O)N1CCOCC1`, for which the Potency was 10.3 µM (active).

`COc1ccccc1CNC(=O)Cn1c(=O)oc2cc(Cl)ccc21`: the Potency entry is “inactive”.

Consider `O=C(c1ccc(F)cc1)N1CCCC(C(=O)N2CCCCC2)C1` (stereo not drawn), for which the Potency entry was “inactive”.

With `NNc1nnc(NN)c2ccccc12`, the Potency result is “inactive”.

For the molecule `CCn1c(Cc2cccs2)nnc1SCC(=O)c1ccc(C)cc1`, the Potency is 11.2 µM (active).

In the case of `CCc1nc2sc3c(Cl)ncnc3c2c2c1CCCC2`, the Potency result is “inactive”.

Turning to `COc1ccc(CC(N)C(=O)NC2C(O)[C@H](n3cnc4c(N(C)C)ncnc43)O[C@@H]2CO)cc1` (stereo partly drawn), the Potency was 17.6 µM (active).

`Cc1ccc(-n2c(CNc3ccc(F)cc3)nnc2SCC(=O)N2CCOCC2)cc1`: the Potency result was “inactive”.

As to `COc1ccc(CNC(=O)c2ccc(NS(=O)(=O)c3ccc4[nH]c(=O)[nH]c4c3)cc2)cc1OC`, the Potency entry is “inactive”.

Take `O=C(CSc1nc(-c2ccco2)cc(C(F)(F)F)n1)NCc1cccs1`: the Potency entry is “inactive”.

Take `CCCNC(=O)c1cc(C2CCCCN2C(=O)OC)on1` (stereo not drawn): the Potency result is “inactive”.

Regarding `Cc1ccc(SCC(=O)NNC(=O)c2ccc(S(C)(=O)=O)cc2)cc1`, the Potency result is “inactive”.

Consider `O=[N+]([O-])c1cc(S(=O)(=O)CCCN2CCOCC2)ccc1F`, for which the Potency was 20.6 µM (active).

Consider `Cc1cc2ccccn2c1C(=O)c1cccc(F)c1`, for which the Potency entry is “inactive”.

Consider `CC12CCC(C(=O)N(c3cccc(Cl)c3)C1=O)C2(C)C` (stereo not drawn), for which the Potency entry is “inactive”.

Take `COc1ccc(Cc2nc3ccc(C(=O)N4CCC(N(C)C)C4)cc3o2)cc1` (stereo not drawn): the Potency entry was “inactive”.

For the molecule `CC(C)n1c(-c2ccncc2)n[nH]c1=S`, the Potency result is “inactive”.

For the molecule `Cc1cccc(N2C(=O)c3cccnc3C2=O)c1`, the Potency entry is “inactive”.

As to `CN(C)CCNC(=O)Nc1cccc(Cl)c1Cl`, the Potency result was “inactive”.

Consider `Cc1ccccc1NC(=O)Cn1c(=O)n(Cc2ccco2)c(=O)c2ccc(C(=O)NC3CCCC3)cc21`, for which the Potency entry is “inactive”.

`O=C(Nc1cccc(Cl)c1)Nc1ccccc1NS(=O)(=O)c1cccs1`: the Potency entry is “inactive”.

As to `Cc1ccccc1N(C(=O)CNC(=O)c1cccs1)C(C(=O)NC1CCCC1)c1ccncc1` (stereo not drawn), the Potency entry was “inactive”.

Turning to `CC(=O)O[C@]1(C(C)=O)CC[C@H]2[C@@H]3C=C(C)C4=CC(=O)CC[C@]4(C)[C@H]3CC[C@@]21C`, the Potency entry was “inactive”.

On to `COc1ccc(C(=O)N2CCC(C(=O)Nc3ccc(C)cc3)CC2)cc1`, for which the Potency was 18.4 µM (active).

On to `C/C(=N\N1CCN(Cc2ccc(C)cc2)CC1)c1ccco1`, for which the Potency result was “inactive”.

As for `O=C(CN1CCN(Cc2ccccc2)CC1)NC(c1ccccc1)c1ccccc1`, the Potency was 14.6 µM (active).

With `CCC(=O)N1CCCc2ccccc21`, the Potency result was “inactive”.

`CC(C)OCCCNC(=O)CNC(=O)c1cccs1`: the Potency entry was “inactive”.

As for `CC(=O)Nc1ccc(Nc2ncnc3c2nnn3Cc2ccccc2Cl)cc1`, the Potency result was “inactive”.

Turning to `CCOC(=O)c1c(NC(=O)CCC(=O)NCc2ccco2)sc2c1CCCC2`, the Potency result is “inactive”.

`COc1cc(-c2n[nH]c(=S)n2Cc2ccccc2)cc(OC)c1OC`: the Potency result is “inactive”.

With `O=C(COC(=O)CNC(=O)C1CCCCC1)Nc1cccc(F)c1`, the Potency entry was “inactive”.

For `O=c1ccc2cc(S(=O)(=O)Nc3ccccc3F)ccc2o1`, the Potency entry is “inactive”.

Turning to `CN(CC(=O)Nc1c(Cl)cccc1Cl)C(=O)c1ccncc1`, the Potency entry was “inactive”.

For `Cc1cc(N2CCN(C)CC2)nc2ccc(NC(=S)N3CCOCC3)cc12`, the Potency result is “inactive”.

In the case of `CN(CC1CCCO1)S(=O)(=O)c1ccc(C(=O)Nc2ccc([N+](=O)[O-])cc2)cc1` (stereo not drawn), the Potency was 23.1 µM (active).

For the molecule `CNc1ccc(NC(C)=O)cc1[N+](=O)[O-]`, the Potency result was “inactive”.

As to `CC(C)C[C@@H](CO)N1CCN(Cc2ccc(O)cc2)CCC1=O`, the Potency result was “inactive”.

`OC1CSc2nc3ccccc3n2C1` (stereo not drawn): the Potency entry is “inactive”.

With `COc1ccc(/C=N/NC(=O)CNC(=O)c2ccc(S(=O)(=O)N3CCCC3)cc2)c(OC)c1`, the Potency entry is “inactive”.

With `Cc1nn(C)cc1C(=O)c1ccccc1`, the Potency result is “inactive”.

Consider `O=C(COc1ccccc1)OCc1cc(=O)n2nc(-c3cccs3)sc2n1`, for which the Potency result was “inactive”.

In the case of `COc1ccc(-c2noc(CN(C)S(=O)(=O)c3ccc(C)cc3)n2)cc1`, the Potency was 16.4 µM (active).

In the case of `COc1ccc(OC)c(/C=N/NC(=O)c2ccc[n+](CC(=O)c3ccccc3)c2)c1`, the Potency entry is “inactive”.

Turning to `CCOC(=O)N1CCN(c2c(NCCCN3CCCC(C)C3)c(=O)c2=O)CC1` (stereo not drawn), the Potency result is “inactive”.

As to `CC1CC(C)CN(C/C=C/c2ccccc2[N+](=O)[O-])C1` (stereo not drawn), the Potency result was “inactive”.

Regarding `O=C(N[C@@H]1C/C=C\C[C@@H](CC(=O)N(CCO)Cc2ccccc2)C(=O)N[C@H](Cc2ccccc2)COC1=O)OCC1c2ccccc2-c2ccccc21`, the Potency was 8.2 µM (active).

Take `C[C@@H](NC(=O)[C@@H]1Cc2ccccc2CN1)C(=O)NC1CCCC1`: the Potency entry is “inactive”.

In the case of `Oc1ccc(/C=N/N(Cc2ccccc2)c2ccccc2)cc1`, the Potency result was “inactive”.

For the molecule `CCCc1ccc(OCc2ccc(C(=O)N/N=C/c3cccc([N+](=O)[O-])c3)o2)c(OC)c1`, the Potency was 8.2 µM (active).

In the case of `Cc1ccc2nc(SCC(=O)N3CCN(c4ccccc4)CC3)nc(=O)n2c1`, the Potency result is “inactive”.

`O=c1c(-c2ccccc2)coc2c(CN3CCOCC3)c(O)ccc12`: the Potency result is “inactive”.

Consider `Cc1noc(C)c1NC(=O)Nc1cccc2c1O[C@H](CN(C)C(=O)Nc1ccccc1)[C@@H](C)CN([C@H](C)CO)C2=O`, for which the Potency result is “inactive”.

Turning to `Cc1c(C(=O)N(C)C)sc2c1c(=O)n(-c1ccc(F)cc1)c(=O)n2CC(=O)N(C)c1ccccc1`, the Potency result was “inactive”.

Regarding `CCN(CC)CCOc1ccc2c(c1)C(=NNC(=O)c1ccccn1)c1cc(OCCN(CC)CC)ccc1-2`, the Potency is 5.17 µM (active).
